Laboratory results taken from the OligoGym collection.

What follows are sequences tested against MIER1 (assay: pooled miR-30 sensor sort-seq; sequence = guide strand). Settings: shRNA.
Note: reference of the scale not given here.

Sequence | sensor-assay potency score (higher = more potent)
TTAATATTTCACCTGGTCCATT | -1.02
TATAATCTTCATCTTCTTCAGA | -0.137
TTAATCTTCTCAATGCTTCTTC | 0.934
TTGTGATGGATCATCATTGGAA | -0.466
TTCGTCTAGAAGACGATCCATG | -1.5
AATTTCTACACTCTTCCTCTGT | 0.0886
TAGTCGAACAGTACTACCATAA | -1.32
TTCTTCTTTCCAAATCGTGTTT | -0.957
ATCATCAAAATCATGAACCAGC | -0.377
TATAATCACTTTATCTTCTGGT | 0.758
TTATCTTCTGGTAAGTACTCAG | -0.171
TACTGTTTGATGCAGTTGGGGG | -0.856

The sequences below were run against MIOX in the same assay as above. Settings: shRNA.

Sequence | sensor-assay potency score (higher = more potent)
TCCATGACTGTCATTTTCTTGT | -1.1
TTGGGGAAATCTACGTCCGGGT | -0.845
TCTGGGTCCACATCAGGTCGGT | -0.363
TTCTTGTAGGAGAAGCCCCCAA | -0.777
TTGTAGGTGGTGAAGACACGGT | -0.626
TGCATGAGCTTGTAGGTGGTGA | -0.613
TCGAACTTGTTGAACTCCCGCA | -0.101
TTGTTAAACTTCATCACCTGGT | -0.0605
TTGGTGTAGAGGTCGAACTTGT | -0.568
TTTTCTTGTAGGAGAAGCCCCC | -0.0971
TGTGCTGTATCGAGGATCCTGG | -0.757
TACATCCCGAGCTCTGTGCTGT | -0.811

What follows are sequences tested against MIP in the same assay as above. Settings: shRNA.

Sequence | sensor-assay potency score (higher = more potent)
TCTCTCAGAAATACTCTTGAGC | -0.614
TGTCCATTGGAGACATCGGGTT | -1.24
TTGAGTGCTAGGTTTCCTCGGA | -0.0163
TAACGCTATACAGCACAGCGGC | -1.18
TGAGGACAGACAGTCTCTCAGA | -1.25
TTCCTCGGACAGCAGGTGGGGT | -1.18
TTGTCCATTGGAGACATCGGGT | -0.903
TTCAGTTCAACAGGTTCCCCTG | -0.987
TGAGTGCTAGGTTTCCTCGGAC | -0.712
TAGGTTTCCTCGGACAGCAGGT | -0.243
TCAGAAATACTCTTGAGCCGGG | 0.442
TCGTATGTGGCAAAGATGCAGA | -0.993

Each sequence was assayed against MIS12 in the same assay as above. Settings: shRNA.

Sequence | sensor-assay potency score (higher = more potent)
TTTTTTGCTCTTCTAATTCTGC | -0.78
TTTATCTTCAGGAAGCAAGATG | -0.586
TAATTCTGCAAGAAGGGCCTGC | 0.0971
TTCAGTCTTGTACTTCTCCTGT | 0.0481
